TTR transcr act – TTR transcription activators in neuroblastoma reporter cells, primary screen, cell-based, luminescence, SH-SY5Y, TTR promoter Gaussia luciferase | activation, % at 16.7 µM | 92,000 tested, 1.3% active | 100% = recombinant luciferase protein wells;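 active = activation above the mean of all tested compounds plus 3 SD, cut at about 9.5% in these data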;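 also: cells exposed to compounds for one day before reading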
TTR inh HuH7 – TTR promoter reporter inhibitors in hepatoma cells, counter-screen for TTR transcription activator project, cell-based, luminescence, HuH7 hepatoma; shares compounds with TTR transcr act; HuH7 TTR promoter-Gaussia luciferase reporter; inhibition, % at 16.7 µM; 1,100 tested, 4% active; AID 1117279, 2014;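 active = average inhibition above the solvent-only control wells' mean plus 3 SD, cut at about 15% in these data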;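 also: inhibitors lower well luminescence so higher value means more inhibition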
TTR up confirm – TTR transcription activators, retest, confirmation, cell-based, luminescence, SH-SY5Y, triplicate | shares compounds with TTR transcr act | SHSY5Y TTR promoter Gaussia luciferase; 100% = purified Lucia enzyme wells, no cells | activation, % at 16.7 µM | 1,100 tested, under 10 active | AID 1117280, 2014;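 active = mean activation above a set limit taken from the earlier primary screen, cut at about 11% in these data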
Hits are given with their value. This excerpt belongs to a sample that is enriched for hits.

Screening CNC(=O)COC(=O)c1cc(=O)[nH]c2ccccc12 returned TTR transcr act inactive.
Screening CCc1c(C)n([O-])c2c([n+]1=O)CCC2 returned TTR transcr act 11.8, TTR inh HuH7 inactive and TTR up confirm inactive.
`COC(=O)[C@]12C[C@H](CC(=O)N3CCN(C(=O)c4ccco4)CC3)C(=O)N(Cc3cccc4ccccc34)C1=C[C@H](C(C)C)O[C@@H]2C1CC1` gave TTR transcr act inactive.
`CCOC(=O)N1CCN(C(=O)C[C@H]2C[C@@]3(C(=O)OC)C(=C[C@H](C4CCCC4)O[C@@H]3C)N(Cc3ccc(Cl)cc3Cl)C2=O)CC1` gave TTR transcr act inactive.
`O=C(Cn1[nH]c(=O)c2ccccc2c1=O)Nc1ccc(-c2nnc3n2CCCCC3)cc1` gave TTR transcr act 12, TTR inh HuH7 inactive and TTR up confirm inactive.
`Clc1cccc(Nc2nc(N3CCOCC3)nc(N3CCOCC3)n2)c1` gave TTR transcr act inactive.
For NS(=O)(=O)c1ccc(Sc2ccc3ccccc3c2)nc1 the results were TTR transcr act inactive.
For Cc1cc(C)n(CCOc2ccc(Br)cc2)n1 the results were TTR transcr act 10, TTR inh HuH7 inactive and TTR up confirm inactive.
COC(=O)[C@H](CCSC)NC(=O)NCCc1ccc(F)cc1 was read as TTR transcr act inactive.
For CC(C)CN1C(=O)C[C@]2(C(=O)N(C)c3ccc(NC(=O)c4cc(F)ccc4F)cc32)C1c1ccccc1 (some centres undefined) the results were TTR transcr act inactive.
Screening COC(=O)C[C@@H]1CC[C@H]2[C@H](COc3ccc(NC(=O)c4cccc(C(F)(F)F)c4)cc3C(=O)N2C)O1 returned TTR transcr act inactive.
For CCOc1ccc(N2CC(C(=O)Nc3cccnc3)CC2=O)cc1 (centres undefined) the results were TTR transcr act inactive.
`Cc1ccc(OCCOc2ccc(Cl)cc2Cl)c(Br)n1` gave TTR transcr act inactive.
`CC(C)C[C@@H](COc1ccccc1)N1CCN(C)CCC1=O` gave TTR transcr act inactive.
Screening O=C(Nc1ccccc1)c1ccn[nH]1 returned TTR transcr act 14.9, TTR inh HuH7 inactive and TTR up confirm inactive.
Cc1ccccc1OCCn1c(C)nc2ccccc21 was read as TTR transcr act inactive.
Screening COc1ccccc1N1CC(C(=O)OCC(=O)Nc2c(C)cccc2C)CC1=O (centres undefined) returned TTR transcr act inactive.
For COc1cccc(NC(=O)CSc2ccc(-c3sc(C)nc3C)nn2)c1 the results were TTR transcr act inactive.
For C[C@@H]1CCC(=O)N(CC[C@H](N=[N+]=[N-])c2ccccc2)CC1 the results were TTR transcr act 10, TTR inh HuH7 inactive and TTR up confirm inactive.
`Nc1cc(C(=O)OCC(=O)NNC(=O)c2ccccc2F)ccc1Cl` gave TTR transcr act inactive.
`Cc1cc(C)c2c(N)c(C(=O)c3ccccc3Cl)sc2n1` gave TTR transcr act inactive.
For COC(=O)[C@H](CC1(c2cn(S(=O)(=O)CC[Si](C)(C)C)c3ccccc23)C(=O)Nc2ccccc21)NC(=O)OC(C)(C)C (some centres undefined) the results were TTR transcr act inactive.
Screening Nc1ncnc2c1ncn2C1OC(CO)C(O)C1O (centres undefined) returned TTR transcr act inactive.
`COc1ccc(CNc2ncnc3cc(Cl)ccc23)cc1` gave TTR transcr act inactive.
For O=C(O)Cn1cc(C(=S)N2CCCCC2)c2ccccc21 the results were TTR transcr act inactive.
CCOc1nc(NC(=O)NS(=O)(=O)c2cccc(Cl)c2)nc(-c2ccccc2)n1 was read as TTR transcr act inactive.
For CN1CCC(N[C@@H](Cc2ccccc2)C(=O)NCCCc2ccccc2)(C(=O)NCCc2c[nH]c3ccccc23)CC1 the results were TTR transcr act inactive.
For COc1cccc(OCCn2cccc2/C=C2/C(=N)N3OC(C)=CC3=NC2=O)c1 the results were TTR transcr act inactive.
Screening COc1cc(NC(=S)N(C)CCC#N)c(OC)cc1Cl returned TTR transcr act 11, TTR inh HuH7 inactive and TTR up confirm inactive.
NC(=O)CC(NC(=O)Cc1cccc2ccccc12)c1ccc(NCCCN2CCCC2=O)c([N+](=O)[O-])c1 (centres undefined) was read as TTR transcr act inactive.
O=[n+]1c2c(n([O-])c3c1CCCC3)CCCC2 was read as TTR transcr act inactive.
`CCOc1ccccc1N1CCN(C(=S)NCc2ccc(Cl)cc2)CC1` gave TTR transcr act inactive.
Screening Cc1cccc(NC(=O)Nc2nc3ncccn3c2-c2ccc(F)cc2)c1 returned TTR transcr act inactive.
Screening COC(=O)C(CSCc1ccccc1)NC(=O)CCNC(=O)OCc1ccccc1 (centres undefined) returned TTR transcr act 14, TTR inh HuH7 inactive and TTR up confirm inactive.
`O=C(Cc1ccc(Br)cc1)Nc1ccc(Cl)cc1` gave TTR transcr act inactive.
COc1ccc(C2C(C(=O)O)c3ccccc3C(=O)N2C)cc1Br (centres undefined) was read as TTR transcr act 11.3, TTR inh HuH7 inactive and TTR up confirm inactive.
C[C@@H]1[C@@H](O)C[C@@]2(C[C@H](O)c3cc(Cl)cc(Cl)c3O2)O[C@H]1c1ccccc1Cl was read as TTR transcr act inactive.
For O=C(c1ccccc1)c1ccc(OCCn2cnc3ccccc3c2=O)cc1 the results were TTR transcr act inactive.
Screening COC(=O)c1cc(S(=O)(=O)NCc2ccc(S(N)(=O)=O)cc2)oc1C returned TTR transcr act inactive.
COc1cc(/C=C(\C#N)C(=O)NC(C)C)cc(Cl)c1O was read as TTR transcr act inactive.
`COc1ccc(-c2cc(C(F)(F)F)n3nc(C(=O)N4CCOCC4)nc3n2)cc1` gave TTR transcr act inactive.
For N#Cc1ccc(Oc2ccc(/C=N/O)cn2)cc1 the results were TTR transcr act 81, TTR inh HuH7 inactive and TTR up confirm inactive.
`COc1ccc(Cc2nnc(-c3ccccc3)o2)cc1` gave TTR transcr act inactive.
For COc1cc(OC)c(C2C(C#N)=C(C)NC(C)=C2C#N)c(C(=O)O)c1 the results were TTR transcr act 30, TTR inh HuH7 inactive and TTR up confirm inactive.
Screening C[C@H]1[C@@H](OC(=O)NCc2ccco2)CC[C@@]23CCCN2C(=O)CCC[C@@H]13 returned TTR transcr act inactive.
Screening CCc1ccc(Nc2nc(N3CCOCC3)nc(N3CCOCC3)n2)cc1 returned TTR transcr act inactive.
Screening COC(=O)[C@]12C[C@H](CC(=O)NCC3CCCCC3)C(=O)N(Cc3ccc(Cl)cc3Cl)C1=C[C@H](COCc1ccccc1)O[C@@H]2C returned TTR transcr act inactive.
`O=C1CCN(c2ncccc2[N+](=O)[O-])CC1` gave TTR transcr act 11.9, TTR inh HuH7 inactive and TTR up confirm inactive.
For COC(=O)c1ccc(Cn2ccc3ccc(-c4ccc5ccn(C(=O)c6ccccc6C)c5c4)cc32)cc1 the results were TTR transcr act inactive.
For Cc1ccc(Nc2c3c(nc4ncnn24)CCC3)cc1 the results were TTR transcr act 20, TTR inh HuH7 24 and TTR up confirm inactive.
Screening CC(C)[C@@H](C)/C=C/[C@@H](C)[C@H]1CC[C@@H]2[C@]1(C)CCC1[C@]23C=C[C@]2(C[C@@H](O)CC[C@]12C)N(C(=O)Cc1ccccc1)O3 (some centres undefined) returned TTR transcr act inactive.
CC1CCc2[nH]c3ccc(C(=O)NCC4CCCO4)cc3c2C1 (centres undefined) was read as TTR transcr act inactive.

Assay outcomes deposited in PubChem by The Scripps Research Institute Molecular Screening Center.
